This is an account of results in PubChem BioAssay AID651791 (National Center for Advancing Translational Sciences (NCATS), 2012).

Inconclusive results are not listed. Calls of active or inactive are those of the source. Calls follow the shape of the dose curve; as a rule, active = well fitted inhibition curve with a large enough effect; inconclusive = small, poorly fitted or top-dose-only effect; inactive = no such curve, though single readings can be large or run the other way.
Potency is read from the fitted curve at half-maximal effect.

The nature of the test: InCell qHTS Assay for Inhibitors of the mTORC1 Signaling Pathway in MEF (Tsc2-/-, p53-/-) Cells: Hit Validation.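 Also: phospho-S6 Ser235/236 signal normalized to propidium iodide cell count per well; nearly all actives have a fitted effect of over 75% in size.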 The settings on record: phospho-rpS6 immunofluorescence, 24 h; activity change, negative = inhibition: at 38.3 µM (top of the series). For orientation: Quantitative high-throughput screening tests each substance at several concentrations.
For `CC1C(=O)N2CCCc3cc(S(=O)(=O)Nc4ccc(Br)cc4F)cc1c32` (stereo unspecified), the Potency was 14.7 µM (active). As for `CCCCC1CCC(C(=O)N2CC(=O)Nc3ccc(Cl)cc3C2c2ccc(F)cc2)CC1` (stereo unspecified), the activity change, negative = inhibition is -100%. For `Cc1cccc(Oc2coc3cc(OCC(=O)NC4CCCCC4)ccc3c2=O)c1`, the activity change, negative = inhibition is -100%. `O=C(c1ccc(CS(=O)c2ccccc2Cl)o1)N1CCN(c2cccc(Cl)c2)CC1` (stereo unspecified): the activity change, negative = inhibition is -100%. Consider `COc1cc(Nc2nc(SCC(=O)c3ccc(Cl)c(Cl)c3)nc3ccccc23)cc(OC)c1`, for which the activity change, negative = inhibition was -16.4%. `CCC(C)NC(=O)c1sc2nc(C)c(C(=O)Nc3ccc(C)cc3C)c(-c3ccc(Cl)cc3)c2c1N` (stereo unspecified): the activity change, negative = inhibition is -100%. As for `COc1ccc(-c2noc(CSc3nc(N)cc(=O)[nH]3)n2)cc1`, the activity change, negative = inhibition was -100%. Take `Cc1oc2c(cc(NS(=O)(=O)c3ccc(C(C)C)cc3)c3ccccc32)c1C(=O)OCc1ccccc1`: the activity change, negative = inhibition was -1.72%. As to `CSc1ccc(CCNC(=O)C(C)n2nc(C)c3sc4ccccc4c3c2=O)cc1` (stereo unspecified), the activity change, negative = inhibition was -100%. Same read-out and setting: the result for `COc1ccc(CNC(=O)c2cccc(N3CCCS3(=O)=O)c2)cc1OC` reads -100%. As to `CCCCOc1cccc(C(=O)N2CCN(CCc3ccncc3)CC2)c1`, the activity change, negative = inhibition is -100%. Consider `O=C(NCc1ccc(Cl)cc1)C(=O)NCC(c1cccs1)S(=O)(=O)c1ccc(Cl)cc1` (stereo unspecified), for which the activity change, negative = inhibition is -100%. On to `CCS(=O)(=O)c1ncc(Cl)c(C(=O)NCc2ccccc2)n1`, for which the Potency is 10.4 µM (active). `CCOC(=O)c1ccc(-c2ccc(/C=C(\C#N)c3nc4ccc(C)cc4[nH]3)o2)cc1`: the activity change, negative = inhibition is -100%. As for `Cc1cccc(NC(=O)c2c(N)sc3c2CCC(C)C3)c1` (stereo unspecified), the activity change, negative = inhibition was -100%.

As for `Cc1nc2nncn2c(NCc2ccc(Cl)cc2)c1C`, the activity change, negative = inhibition was -100%. On to `CC1=C(C(=O)OC2CCCC2)C(c2ccccc2Cl)CC(=O)N1` (stereo unspecified), for which the activity change, negative = inhibition was -100%. The same measure, in the same setting: the result for `COc1ccc(N2CCN(C(=O)C3CCN(Cc4nc(-c5ccc(Cl)cc5)oc4C)CC3)CC2)cc1` reads -100%.

For `CC(C)Oc1ccc(CNC(=O)c2ccc3nc(SCc4ccc(F)cc4)n(C)c3c2)cc1`, the activity change, negative = inhibition was -100%. As for `CCOc1ccc(Nc2nc(-c3cccc(Cl)c3)c3c(n2)-c2ccccc2OC3)cc1`, the activity change, negative = inhibition is -100%. On to `COc1ccc(Oc2nc3c(C)cccn3c(=O)c2/C=C(\C#N)c2nc3ccccc3[nH]2)cc1`, for which the activity change, negative = inhibition is -100%.
